Here are results for 59 compounds from PubChem BioAssay (NCATS).

Several values for one entry are separate records, joined by “and”; a condition that tells them apart may be missing. Equal entries are not always repeated. Inconclusive results are not listed. Activity calls are given as the source filed them. Calls follow the shape of the dose curve; as a rule, active = well fitted curve in the direction sought with a large enough effect; inconclusive = small, poorly fitted or top-dose-only effect, or another doubt; inactive = no such curve, though single readings can be large; an effect the other way counts as inactive or inconclusive.

The nature of assay [1]: qHTS Assay for Identification of Small Molecule Agonists for Thrombopoietin (TPO) Signaling Pathway (AID 917). The note with it: TPO signaling pathway reporter cells, agonist qHTS; series mostly up to 38.5 µM. An outline of the steps:
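Cell-based luciferase reporter screen. Mouse Ba/F3 line stably expressing human TPO receptor; IL-3 removed overnight before plating. Co-treatment with compound and EC50 TPO (26 pM), 24 hrs at 37 C, then luminescence.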
(qHTS replaces the single test concentration by a dilution series.)

Assay [2] has as its target Muscarinic acetylcholine receptor M1 (Rattus norvegicus) (UniProt P08482). Description: qHTS Assay for Antagonists of Acetylcholine Muscarinic M1 Receptor: Measurement of IP-One Response (AID 944). Also: nearly all actives have a fitted effect of over 75% in size. The note with it: CHO-M1 cells, IP-One HTRF, antagonist mode; series mostly up to 46.1 µM. An outline of the steps:
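IP1 accumulation measured via TR-FRET between d2-IP1 and Eu-cryptate anti-IP1 antibody after carbachol (200 nM, EC80) stimulation for 30 min; rat M1-transfected CHO cells received compound 10 min before agonist.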

Assay [3] concerns the target Pyruvate kinase (Leishmania mexicana) (UniProt Q27686). As to the kind of experiment: qHTS Validation Assay for Inhibitors of Leishmania Mexicana Pyruvate Kinase (AID 945). The note with it: purified L. mexicana pyruvate kinase, enzyme activity, E451W mutant enzyme; series mostly up to 57.5 µM. An outline of the steps:
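Pyruvate kinase activity of E451W LmPYK (0.2 nM) was followed as ATP output after 1 h at room temperature with 0.5 mM PEP and 0.1 mM ADP, detected by PKLight luminescence.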

Assay [4] in a line: qHTS Assay for Identification of Small Molecule Antagonists for Thrombopoietin (TPO) Signaling Pathway (AID 918). Also: nearly all actives have a fitted effect of over 60% in size. To be noted: TPO-dependent cell signaling reporter, antagonist mode. An outline of the steps: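 Inhibition read as reduced luciferase luminescence after 24 h at 37 C in IL-3-deprived Ba/F3 cells carrying human TPO receptor and GPIIb-promoter reporter, stimulated with 26 pM TPO (final, its EC50) alongside compound.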

In assay [5] the target is Muscarinic acetylcholine receptor M1 (Rattus norvegicus) (UniProt P08482). As to the kind of experiment: qHTS Assay for Antagonists of Acetylcholine Muscarinic M1 Receptor: Kinetic Measurement of Intracellular Calcium Response (AID 943). Also: nearly all actives have a fitted effect of over 75% in size. The note with it: M1-expressing cells, kinetic intracellular calcium fluorescence; series mostly up to 35.3 µM. An outline of the steps: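 Antagonism measured as reduction of carbachol-evoked (EC80, 100 nM final) calcium flux in rat M1-CHO cells after 10 min compound exposure. Fluo-4 signal read kinetically; ratio of maximal to basal fluorescence.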
Muscarinic acetylcholine receptor M1 (Rattus norvegicus), sequence (P08482 whole entry, looked up): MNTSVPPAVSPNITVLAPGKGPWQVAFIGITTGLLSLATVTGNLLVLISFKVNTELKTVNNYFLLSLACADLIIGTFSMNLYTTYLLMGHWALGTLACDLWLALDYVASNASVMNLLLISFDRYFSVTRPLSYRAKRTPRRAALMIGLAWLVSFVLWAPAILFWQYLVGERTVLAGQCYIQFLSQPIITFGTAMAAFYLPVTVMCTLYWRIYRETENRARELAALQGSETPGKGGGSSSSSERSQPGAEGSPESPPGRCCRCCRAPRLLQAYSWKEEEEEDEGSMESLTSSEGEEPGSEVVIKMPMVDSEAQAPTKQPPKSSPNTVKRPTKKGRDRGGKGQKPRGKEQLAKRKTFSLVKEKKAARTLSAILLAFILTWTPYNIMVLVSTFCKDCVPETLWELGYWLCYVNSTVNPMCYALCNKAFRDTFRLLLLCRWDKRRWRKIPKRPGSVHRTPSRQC

Assay [6] in a line: MultiTox-Fluor Cytotoxicity Assay - LYMP1-001 - Dead Cells (AID 946).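 Also: cells exposed to compound for 16 h.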 To be noted: LYMP1-001 lymphoblastoid cells, dead-cell protease fluorescence; series mostly up to 92.2 µM. An outline of the steps: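 LYMP1-001 lymphoblastoid cells (2500/well) treated 16 h at 37 C. Dead-cell protease cleavage of bis-AAF-R110 read at Ex/Em 485/520. Normalized to DMSO and 15 uM tetraoctylammonium bromide; AC50 from Hill fits.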

Assay [7] can be described thus: Cell Viability - LYMP2-001 (AID 921). Also: nearly all actives have a fitted effect of over 70% in size. To be noted: LYMP2-001 lymphoblastoid cell viability; series mostly up to 92.2 µM. An outline of the steps: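 Steps: seed 2500 lymphoblastoid cells/well; 5 hr, 37 C; add compound; 24 hr, 37 C; CellTiter-Glo reagent, 30 min room temperature; read luminescence. Concentration-response modeled by Hill equation for AC50.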
Potency is read from the fitted curve at half-maximal effect.

Pyruvate kinase (Leishmania mexicana), sequence (Q27686 2-499 E452W): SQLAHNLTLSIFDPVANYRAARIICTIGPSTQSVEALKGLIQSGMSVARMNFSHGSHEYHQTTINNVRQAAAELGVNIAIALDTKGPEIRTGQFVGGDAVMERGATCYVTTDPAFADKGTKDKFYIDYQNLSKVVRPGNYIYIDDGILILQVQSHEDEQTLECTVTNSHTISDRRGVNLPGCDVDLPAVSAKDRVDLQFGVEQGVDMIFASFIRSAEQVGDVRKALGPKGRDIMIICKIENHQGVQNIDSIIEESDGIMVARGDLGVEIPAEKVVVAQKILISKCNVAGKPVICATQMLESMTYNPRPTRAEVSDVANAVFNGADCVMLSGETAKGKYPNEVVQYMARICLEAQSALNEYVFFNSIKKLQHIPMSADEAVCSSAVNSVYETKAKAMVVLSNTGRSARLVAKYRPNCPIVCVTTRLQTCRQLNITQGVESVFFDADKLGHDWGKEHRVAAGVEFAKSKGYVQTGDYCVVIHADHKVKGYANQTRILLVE

Take `CCCn1c(C)c(C(=O)c2ccc3ccccc3c2)c2ccccc21`: the Potency in assay [1] is 10 µM (active). Besides, the Potency result in assay [2] and in assay [3] was “inactive” in each case.

As for `CCN(CCCl)Cc1ccccc1Br`, the Potency entry in assay [1] and in assay [3] was “inactive” throughout.

As for `c1ccc2cc(CC3=NCCN3)ccc2c1`, the Potency result in assay [1] and in assay [3] was “inactive” throughout.

As for `CN1CCc2cccc(Cl)c2CC1`, the Potency result in assay [1] and in assay [3] was “inactive” throughout.

Take `Clc1ccc(N2C[C@H]3CC[C@@H](C2)N3)nn1`: the Potency result in assay [1] and in assay [3] was “inactive” each time.

`Cc1c2ccncc2c(C)c2c1[nH]c1ccccc12`: the Potency in assay [4] is 10 µM (active); in assay [2], 25.1 µM (active). The Potency entry in assay [5] and in assay [3] was “inactive” in each case.

For the compound `CCCN(CCC)CCc1c[nH]c2ccc(C(N)=O)cc12`, the Potency result in assay [1] and in assay [3] was “inactive” each time.

As for `COc1ccc2[nH]c3c(c2c1)CCNC3`, the Potency result in assay [1], in assay [5], in assay [2] and in assay [3] was “inactive” in each case.

As to `O=C1C=CC(=O)C=C1`, the Potency result in assay [1], in assay [5], in assay [2], in assay [3] and in assay [6] was “inactive” in each case.

As for `NCCc1c[nH]c2ccc(C(N)=O)cc12`, the Potency entry in assay [1], in assay [2] and in assay [3] was “inactive” in each case.

With `CN(N=O)c1ccc(O)c(O)c1`, the Potency entry in assay [1], in assay [2] and in assay [3] was “inactive” in each case.

As for `CCS(=O)(=O)Nc1cccc(C(=C2CCCCC2)c2cnc[nH]2)c1`, the Potency result in assay [1], in assay [2] and in assay [3] was “inactive” in each case.

For the compound `C[N+]1(C)CCN(c2ccccc2)CC1`, the Potency entry in assay [1] and in assay [3] was “inactive” each time.

With `CCCN1CCc2cc(O)cc3c2[C@H]1Cc1ccc(O)c(O)c1-3`, the Potency in assay [4] was 10 µM (active). The Potency entry in assay [3] was “inactive”.

For the compound `NNC(=O)c1ccc(O)cc1`, the Potency entry in assay [1], in assay [5] and in assay [3] was “inactive” in each case.

Consider `CC(C)NP(=O)(NC(C)C)OP(=O)(NC(C)C)NC(C)C`, for which the Potency result in assay [1], in assay [2] and in assay [3] was “inactive” throughout.

With `C[C@H](N)CN1CCc2ccc(Br)cc21`, the Potency result in assay [1] and in assay [3] was “inactive” each time.

As to `CCCN(CCC)C1Cc2cc(OC)c(OC)cc2C1`, the Potency entry in assay [1] and in assay [3] was “inactive” in each case. In addition, the Potency in assay [5] was 1.26 µM (active); in assay [2] it was 2.51 µM (active).

As for `NC(=O)COc1c(F)cc(SCCNS(=O)(=O)c2ccccc2)cc1F`, the Potency result in assay [1] and in assay [3] was “inactive” throughout.

Regarding `c1ccc2c(c1)[I+]c1ccccc1-2`, the Potency in assay [4] is 0.0398 µM (active). Besides, the Potency result in assay [2] and in assay [3] was “inactive” in each case.

With `CCCn1c(=O)c2[nH]c(C3CCCC3)nc2n(CCCOC(=O)c2ccc(S(=O)(=O)F)cc2)c1=O`, the Potency result in assay [1] and in assay [3] was “inactive” throughout. Also, in assay [5], the Potency was 5.01 µM (active).

As to `COc1ccc2c(c1)/C(=C/c1cnc[nH]1)C(=O)N2`, the Potency in assay [4] is 10 µM (active). Besides, the Potency entry in assay [5] and in assay [3] was “inactive” each time.

As to `c1ccc2c(N3CCNCC3)cccc2c1`, the Potency entry in assay [1] and in assay [3] was “inactive” in each case.

Consider `N[C@@H](Cn1oc(=O)[nH]c1=O)C(=O)O`, for which the Potency entry in assay [1], in assay [2] and in assay [3] was “inactive” throughout.

On to `C[N+]1(C)[C@@H]2CC[C@H]1CC(OC(=O)c1c[nH]c3ccccc13)C2` (stereo partly specified), for which, in assay [4], the Potency is 10 µM (active). In assay [3], the Potency entry is “inactive”.

As for `CC(C)CCON=O`, the Potency result in assay [7] and in assay [6] was “inactive” each time.

Regarding `C[C@H]1CC[C@@H]2[C@@H](C)[C@H]3[C@H](C[C@H]4[C@@H]5CC=C6CC(O[C@@H]7O[C@H](CO)[C@H](O)[C@H](O[C@@H]8O[C@H](CO)[C@@H](O)[C@H](O)[C@H]8O)[C@H]7O[C@H]7O[C@@H](C)[C@H](O)[C@@H](O)[C@H]7O)CC[C@]6(C)[C@H]5CC[C@]34C)N2C1` (stereo partly specified), the Potency result in assay [7] was “inactive”.

`CCCCCl`: the Potency entry in assay [7] and in assay [6] was “inactive” throughout.

In the case of `CCOC(=O)c1ccccc1C(=O)OCC`, the Potency entry in assay [7] and in assay [6] was “inactive” throughout.

Turning to `ClC=C(Cl)Cl`, the Potency result in assay [7] and in assay [6] was “inactive” in each case.

Take `C[C@]12CCC(=O)C[C@@H]1CC[C@@H]1[C@@H]2CC[C@]2(C)[C@@H](O)CC[C@@H]12`: the Potency entry in assay [7] is “inactive”.

With `C[C@H]1CCC[C@H](O)CCCCCc2cc(O)cc(O)c2C(=O)O1`, the Potency entry in assay [7] and in assay [6] was “inactive” throughout.

Regarding `[O]=[Cr](=[O])([OH])[O][Cr](=[O])(=[O])[OH]`, in assay [7], the Potency is 12.6 µM (active) and 6.31 µM (active). For the same compound, the Potency result in assay [6] was “inactive”.

For the compound `O=S1(=O)N(CCN2CC=C(c3c[nH]c4cc(F)ccc34)CC2)c2cccc3c2N1CCC3`, the Potency in assay [5] is 15.8 µM (active); in assay [2] it was 14.1 µM (active). In addition, the Potency entry in assay [3] was “inactive”.

Turning to `S=C=S`, the Potency entry in assay [7] and in assay [6] was “inactive” in each case.

Regarding `CCCCCCCCOC(=O)c1ccccc1C(=O)OCCCCCCCC`, the Potency result in assay [7] and in assay [6] was “inactive” each time.

`O=C(O)c1cc[c]([Hg][Cl])cc1`: the Potency entry in assay [5] and in assay [2] was “inactive” throughout. Besides, in assay [3], the Potency is 3.98 µM (active).

Regarding `C[C@@H]1O[C@H](C[N+](C)(C)C)CS1`, the Potency result in assay [5], in assay [2] and in assay [3] was “inactive” throughout.

As for `CN1CCC(c2c[nH]c3ccc(O)cc23)CC1`, the Potency result in assay [3] is “inactive”.

Take `Oc1cc(Cl)c(Cl)cc1Cl`: the Potency result in assay [7] and in assay [6] was “inactive” throughout.

For the compound `ClC(Cl)(Cl)Cl`, the Potency entry in assay [7] and in assay [6] was “inactive” throughout.

As to `O=C1C2CC=CCC2C(=O)N1SC(Cl)(Cl)Cl` (stereo unspecified), the Potency was 2 µM (active) and 5.01 µM (active) in assay [7]; 10 µM (active) in assay [6].

Consider `N#CC(C#N)=Cc1cc(O)c(O)c(O)c1`, for which the Potency result in assay [3] was “inactive”.

Consider `ClCC1CO1` (stereo unspecified), for which the Potency result in assay [6] is “inactive”.

`CC(C)(C)c1cc(O)ccc1O`: the Potency in assay [7] was 39.8 µM (active). For the same compound, the Potency result in assay [6] was “inactive”.

As for `CC(C)Nc1ccc(Nc2ccccc2)cc1`, the Potency in assay [7] is 12.6 µM (active).

Turning to `NNC(N)=O`, the Potency result in assay [7], in assay [3] and in assay [6] was “inactive” throughout.

With `Clc1ccccc1Cl`, the Potency result in assay [7] and in assay [6] was “inactive” in each case.

`O=C/C=C/c1ccccc1`: the Potency result in assay [7] and in assay [6] was “inactive” in each case.

Turning to `O=[N+]([O-])c1ccccc1`, the Potency entry in assay [7] and in assay [6] was “inactive” throughout.

Take `O=c1c2ccccc2[se]n1-c1ccccc1`: the Potency result in assay [5] and in assay [2] was “inactive” each time. The Potency in assay [3] is 10 µM (active).

As to `C=CCN=C=S`, the Potency entry in assay [7] and in assay [6] was “inactive” each time.

`CN(N=O)c1cc(O)ccc1O`: the Potency result in assay [5], in assay [2] and in assay [3] was “inactive” throughout.

For `O=CC=O`, the Potency result in assay [7] and in assay [6] was “inactive” in each case.

`O=Cc1ccco1`: the Potency result in assay [7] and in assay [6] was “inactive” each time.

As to `O=[N+]([O-])c1ccc(F)c([N+](=O)[O-])c1`, the Potency entry in assay [6] was “inactive”.

With `[O]=[Cd]`, the Potency result in assay [7] and in assay [6] was “inactive” in each case.

For `COC1=CC(=O)O[C@@H](/C=C/c2ccccc2)C1`, the Potency entry in assay [7] and in assay [6] was “inactive” in each case.

On to `O=C(O)C(Cl)(Cl)Cl`, for which the Potency entry in assay [7] and in assay [6] was “inactive” throughout.
